Test results reported in PubChem BioAssay (Tox21).
Unmarked numbers belong to inactive results. The source made the active and inactive calls. The call rests on the fitted dose curve.

What follows are compounds tested against Acetylcholinesterase (Homo sapiens) (UniProt P22303) (assay: Acetylcholinesterase (AChE) small molecule antagonists: enzyme-based qHTS assay (AID 1347397; further: nearly all actives have a fitted effect of over 55% in size)). Conditions: Potency: AChE enzyme activity inhibition; outcome: AChE enzyme activity inhibition; series mostly up to 115 µM; activity change, negative = inhibition: at the top concentration.
From the text: National Center for Advancing Translational Sciences [NCATS]
Division of Preclinical Innovation [DPI]
U.S. Environmental Protection Agency [EPA]
National Institutes of Environmental Health Sciences [NIEHS]
National Toxicology Program [NTP]
U.S. Food and Drug Administration [FDA]
Acetylcholinesterase (AChE) is the primary cholinesterase in the body that hydrolyzes a key neurotransmitter, acetylcholine. Inhibition of AChE activity can lead to neurotoxicity. The known inhibitors include organophosphorous pesticides (OP), chemical warfare agents, drugs, and various phytochemicals.
An enzyme-based assay with the recombinant human AChE and Amplite Colormetric acetylcholinesterase assay kit (AAT Bioquest, Sunnyvale, CA) was used to evaluate the chemicals in the Tox21 10K library that inhibit AChE activity. The assay uses 5, 5-dithiobis-(2-nitrobenzoic acid) (DTNB) to quantify the thiocholine produced from the hydrolysis of acetylthiocholine by AChE.
Tox21 Assay Protocol Summary:
For the enzyme-based AChE assay, recombinant human AChE (50 mU/mL) in 4 uL/well was dispensed into black, clear-bottom 1536-well plates using a Multidrop Combi dispenser (Thermo Scientific, MA). Then, 23 nL of compound or DMSO (vehicle control) was transferred into the assay plates by a Pintool Station (Wako Automation, CA). The plates were incubated for 30 min at room temperature, followed by the addition of 4 uL of colorimetric detection cocktail solution (DTNB, acetylthiocholine) into each well using a Flying Reagent Dispenser (Beckman Coulter, CA) and then 10 min incubation at room temperature.
On the % scale 0 is the no-effect control and ±100 the full control effect; potency means the concentration at half of the fitted maximal effect.

Chain of Acetylcholinesterase (Homo sapiens) (P22303 whole entry, looked up): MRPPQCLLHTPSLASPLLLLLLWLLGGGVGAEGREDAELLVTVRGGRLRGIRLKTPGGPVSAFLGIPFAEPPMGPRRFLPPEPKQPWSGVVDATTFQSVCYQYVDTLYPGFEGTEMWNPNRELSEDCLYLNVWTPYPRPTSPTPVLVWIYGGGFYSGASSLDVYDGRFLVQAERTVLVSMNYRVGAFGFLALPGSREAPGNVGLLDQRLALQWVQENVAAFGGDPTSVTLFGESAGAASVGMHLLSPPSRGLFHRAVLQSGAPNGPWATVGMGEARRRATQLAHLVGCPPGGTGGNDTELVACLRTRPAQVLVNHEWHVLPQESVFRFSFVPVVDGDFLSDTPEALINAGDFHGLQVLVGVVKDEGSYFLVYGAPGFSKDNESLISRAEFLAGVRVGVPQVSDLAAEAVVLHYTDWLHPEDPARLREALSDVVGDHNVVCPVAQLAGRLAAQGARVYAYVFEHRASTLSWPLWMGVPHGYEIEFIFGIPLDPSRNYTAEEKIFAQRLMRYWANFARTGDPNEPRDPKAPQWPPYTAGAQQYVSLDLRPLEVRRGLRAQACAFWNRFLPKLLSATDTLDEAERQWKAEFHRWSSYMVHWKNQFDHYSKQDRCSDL

Compound	Potency	activity change, negative = inhibition
CNC(=O)O/N=C(/CSC)C(C)(C)C	1000 nM (active)	–
CCNc1nc(Cl)nc(NC(C)(C)C)n1	–	0.891%
C#CC(C)(C)O	–	0.136%
CCNP(=S)(OC)O/C(C)=C/C(=O)OC(C)C (stereo not given)	–	-6.29%
CCC(CC)(CNC(=O)CCCO)c1cccc(OC)c1	–	-0.0126% [at 53 µM]
O=c1[nH]c2ccccc2o1	–	-0.815%
CC(C)(N)Cc1ccc(Cl)cc1	–	0.126% [at 53 µM]
ClC(Cl)(Cl)Cl	–	0.538%
CCN[C@@H](C)Cc1ccccc1	–	2.6%
Cn1c(CCCC(=O)O)nc2cc(N(CCCl)CCCl)ccc21	–	-0.27% [at 53 µM]
CC(C)C(C)(N)C#N (stereo not given)	–	1.32%
CN(C)C1CCCCC1	–	1.67%
ClCCN1CCCC1	–	0.139% [at 53 µM]
O=CCCl	–	-0.358%
Brc1c(Br)c(Br)c(Br)c(Br)c1Br	–	-2.31% [at 10.5 µM]
ClC1=C(Cl)C2(Cl)C(CBr)CC1(Cl)C2(Cl)Cl (stereo not given)	inactive	–
CON(C)C(=O)Nc1ccc(Br)cc1	–	-0.129%
N#CN	–	0.181% [at 300 µM]
CCCCCCCCSC(=O)Oc1cc(Cl)nnc1-c1ccccc1	–	4.87%
O=C(CCl)NCO	–	1.12%

Compound	Potency	activity change, negative = inhibition
CC[C@H](N)c1ccccc1	–	1.88%
CCCN1CCC[C@@H]2Cc3nc(N)ncc3C[C@H]21	–	-5.3% [at 53 µM]
OCC(Cl)CCl (stereo not given)	–	-0.157%
O=C(O)C(Br)(Br)Br	–	0.24%
COc1cc(CC(C)N)cc(OC)c1OC (stereo not given)	–	1.09%
CCC1(CC)C(=O)C=CNC1=O	–	0.705% [at 53 µM]
C=C1C[C@@H]2[C@H](CC[C@]3(C)C(=O)CC[C@@H]23)[C@@]2(C)C=CC(=O)C=C12	–	-0.736% [at 53 µM]
CS(=O)(=O)Cl	–	-0.416%
CCCOC(=O)Cc1ccc(OCC(=O)N(CC)CC)c(OC)c1	–	-1.25% [at 53 µM]
CCOC(=O)COc1ccc(Cl)cc1Cl	–	3.49%
BrCCc1ccccc1	–	0.682%
C#CCOC(=O)/C=C(C)/C=C/CC(C)CCCC(C)C (stereo not given)	–	-4.06%
O=C(O)c1c(Cl)ccc2cc(Cl)cnc12	–	1.18%
CNC(=O)NC(O)C(Cl)(Cl)Cl (stereo not given)	–	0.954% [at 53 µM]
CC(C)(O)C(Cl)(Cl)Cl	–	1.08% [at 53 µM]
O=C(O)C(Cl)Br (stereo not given)	–	0.386%
CCCN1CCC[C@@H]2Cc3[nH]ncc3C[C@H]21	–	-6.09% [at 53 µM]
CCC(C(N)=O)N1CCCC1=O (stereo not given)	–	2.56% [at 53 µM]
C/C(=N\NC(=O)Nc1cc(F)cc(F)c1)c1ncccc1C(=O)O	inactive	–
COc1ccc(CN2CCNCC2)c(OC)c1OC	–	1.88% [at 53 µM]
